Rows were chosen to be rich in hits. Some 2.4% of all compounds tested hit in one or more screens of this group.
Cruzain Triton: blocks cruzain activity in presence of Triton detergent. P25779. purified cruzain, Z-FR-AMC fluorescence, 0.01% Triton. Potency, µM, actives largely listed as inhibitors. actives 0.43% (n = 200,000). AID 1478; note: nearly all actives have a fitted effect of over 40% in size
Target sequence (P25779 123-467 limits assumed): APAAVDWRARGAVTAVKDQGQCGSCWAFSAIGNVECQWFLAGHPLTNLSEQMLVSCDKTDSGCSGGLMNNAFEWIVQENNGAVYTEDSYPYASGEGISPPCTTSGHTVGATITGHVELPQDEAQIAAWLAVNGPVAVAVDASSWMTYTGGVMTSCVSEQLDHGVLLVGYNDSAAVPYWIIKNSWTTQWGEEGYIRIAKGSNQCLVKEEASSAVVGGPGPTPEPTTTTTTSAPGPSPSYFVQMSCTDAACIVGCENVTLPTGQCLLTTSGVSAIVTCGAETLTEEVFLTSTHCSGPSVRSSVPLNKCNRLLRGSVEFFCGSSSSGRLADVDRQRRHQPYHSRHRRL
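Cysteine protease activity tested under reducing, mildly acidic conditions (100 mM sodium acetate pH 5.5, 5 mM DTT) plus 0.01% Triton X-100. Cruzain 1.5 nM; substrate Z-FR-AMC 2 uM; 15 min compound preincubation at room temperature.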
Cruzain noTriton: inhibitors of Trypanosoma cruzi cruzain without detergent | purified cruzain, Z-FR-AMC fluorescence, no detergent | Potency, µM, usual class: inhibitors | actives 2.3% (n = 200,000) | AID 1476; note: nearly all actives have a fitted effect of over 40% in size
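Detergent-free condition (0.00005% Triton X-100) in acetate buffer pH 5.5 with DTT. 1.5 nM enzyme and compound were pre-mixed 15 min, then 2 uM Z-FR-AMC substrate added; reaction progress from fluorescence change between first and third reads (60 s).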
Hits are given with their value; - = inactive; ? = inconclusive; ! = a repeat was not active. Calls come from the whole dose curve; as a rule, active = well fitted curve in the direction sought with a large enough effect; inconclusive = small, poorly fitted or top-dose-only effect, or another doubt; inactive = no such curve, though single readings can be large; an effect the other way counts as inactive or inconclusive.

SMILES	Cruzain Triton	Cruzain noTriton
Cc1ccccc1NC(=O)c1cc(C(=O)c2cc(Cl)ccc2O)cn(-c2ccccc2C)c1=O	-	7.9µM
CN1CCc2nc(SCC(=O)Nc3ccc(OC(F)(F)F)cc3)c(C#N)c(-c3cccs3)c2C1	-	?
CNC(=O)C1CCC(Cn2c(=O)c3sccc3n(Cc3ccccc3)c2=O)CC1 (stereo not drawn)	-	-
CCOc1ccc(N2Cc3ccccc3C2)cc1	-	16µM
COc1cccc(OCCn2c(-c3ccc(Cl)cc3)nc3ccccc3c2=O)c1	-	-
CCOc1ccccc1CNC(=O)c1cnn(-c2ccc(C)cc2)c1-n1cccc1	-	-
Cc1ccc(-c2cc(N)n3nc(-c4ccc(C)cc4)cc3n2)cc1	-	?
CCCCCC(=O)/C=C/C=C\C/C=C\C/C=C\CCCC(=O)O	-	-
CC(C)(C)c1ccc(-c2nc(SCCCOc3ccccc3)n3[nH]c(=O)cc3n2)cc1	-	12.6µM
COc1ccc(C(=O)c2ccc(Cl)cc2)cc1	-	-
Cc1ccc(NC(=O)CN2C(=O)/C(=C\c3cccs3)SC2=S)cc1	-	5µM
CN1C(=O)C2(SCC(=O)N2c2ccc(F)cc2)c2ccccc21 (stereo not drawn)	-	-
COc1ccc2c(c1)CC(C(=O)NCc1ccc(F)cc1)CO2 (stereo not drawn)	-	-
CCCCCCOC(=O)C(C#N)c1nc2ccccc2nc1N1CCCCC1 (stereo not drawn)	-	25µM
Cc1ccc(C(=O)NC(=C(Cl)Cl)S(=O)(=O)c2ccc(C)cc2)cc1	-	-
Cc1ccc(-n2nc3ccc(NC(=O)c4ccc5c(c4)OCO5)cc3n2)cc1	-	-
CCCCCCCCCCCCCCCC(O)C(N)CO (stereo not drawn)	18µM	?
CC1CCCC(NC(=O)Cc2ccc(Br)cc2)C1C (stereo not drawn)	25µM	?
CCOC(=O)c1sc(NCc2ccco2)c(-c2nc3ccccc3s2)c1N	-	?
O=[N+]([O-])c1ccc(N2CCCC2)cc1N/N=C1\CN2CCC1CC2	?	25µM
O=C(COc1ccccc1)Nc1ccc2c(c1)Cc1cc(NC(=O)COc3ccccc3)ccc1-2	-	2.5µM
Cc1ccc2oc(-c3cc(NC(=O)/C=C/c4ccco4)ccc3Cl)nc2c1	-	?
O=c1c2ccc(Cl)cc2[nH]c(=S)n1CCC1=CCCCC1	-	20µM
CCOc1ccc(Nc2nc3c(S(=O)(=O)c4ccc(CC)cc4)nnn3c3ccc(Cl)cc23)cc1	-	-
COc1cc2c(cc1NC(=S)NC(=O)c1c(OC)cccc1OC)oc1ccccc12	-	6.3µM
SMILES	Cruzain Triton	Cruzain noTriton
Cc1ccccc1-n1nc(C(=O)c2cccs2)cc(-c2nc3ccccc3[nH]2)c1=N	-	25.1µM
COc1ccccc1C(=O)Nc1nnc(SCc2cc(=O)c3cc(Cl)ccc3[nH]2)s1	-	-
Cc1cc(C(=O)CN2C(=O)NC(C)(c3ccccc3)C2=O)c(C)n1CC1CCCO1 (stereo not drawn)	-	-
CCCN(Cc1cc2cccc(C)c2[nH]c1=O)C(=O)c1cccc(Cl)c1	-	-
CCN(CC)C(=O)Cn1cc(SCC(=O)Nc2cccc(C)c2)c2ccccc21	-	-
CCOC(=O)CNC(=O)Nc1cc(C(=O)NCc2ccccc2OC)ccc1N1CCCC1	-	-
N#CCCCS(=O)(=O)c1nc2ccccc2s1	-	-
CCc1ccc(Nc2sc(C(=O)c3ccccc3)c(N)c2S(C)(=O)=O)cc1	-	-
COc1cccc(-c2nc(CS(=O)(=O)CC(=O)Nc3c(C)cc(C)cc3C)c(C)o2)c1	-	-
COc1ccc(Nc2ncnc3sc(-c4ccccc4)cc23)cc1	-	32µM
Cc1ccc(Cl)cc1N1CCN(C(=O)CCC(=O)Nc2ccc3nc(N4CCC(C)CC4)cc(C)c3c2)CC1	-	-
CN1c2ccc(Cl)cc2-c2nc(SCC(=O)NCc3ccccc3)ncc2S1(=O)=O	-	-
O=C(COC(=O)/C=C/c1cccc(C(F)(F)F)c1)NC(c1ccccc1)c1ccccc1	-	16µM
C=CCn1c(C)cc(C(=O)CSc2nc3ccccc3[nH]2)c1C	-	-
Cc1ccc2oc(=O)n(CCNC(=O)Nc3ccc(Cl)cc3)c2c1	-	-
Cc1cc(C(=O)CN2C(=O)NC(C)(c3cccc(Br)c3)C2=O)c(C)n1Cc1ccco1 (stereo not drawn)	-	32µM
CCOC(=O)c1cc(OC(=O)c2ccccc2C)n(-c2ccccc2)n1	-	-
O=C(NCc1ccc(F)cc1)C1CCCN(c2ncnc3onc(-c4ccc(F)cc4)c23)C1 (stereo not drawn)	-	-
COc1ccc(N=C2C(=Nc3ccc(OC)cc3)N(c3ccc(OC)cc3)C(=S)N2C(=O)c2ccc(OC)cc2)cc1	-	5µM
Cc1ccc(C(=O)c2coc3c2C(=O)C(=O)c2ccccc2-3)cc1	-	13µM
COc1ccc(C(=O)NC(=S)Nc2cc3oc4ccccc4c3cc2OC)cc1	-	7.9µM
COc1ccc(NC(=O)c2cc(Cl)ccc2Cl)c([N+](=O)[O-])c1	-	-
O=C(COC(=O)/C=C/c1cccc(C(F)(F)F)c1)Nc1cccc2ccccc12	-	?
COc1ccc(C(=O)Nc2cc(C(C)C)c(O)c(S(=O)(=O)c3ccc(Cl)cc3)c2C)cc1	-	?
CCCC(=O)Nc1nc(C)c(-c2csc(Nc3cc(OC)ccc3OC)n2)s1	-	-
SMILES	Cruzain Triton	Cruzain noTriton
O=S(=O)(O)C(c1ccccc1)[C@@H](O)c1ccccc1 (stereo partly drawn)	-	-
COC(=O)c1c(-c2ccc(C)cc2)csc1NC(=S)NC(=O)c1cc(OC)cc(OC)c1	-	4µM
Cc1ccc2nc(-c3ccc(NS(=O)(=O)c4ccccc4)cc3)sc2c1	-	-
Cc1cc(N2CCCCC2)nc2ccc(NC(=O)CCC(=O)N3CCN(c4cccc(Cl)c4)CC3)cc12	16µM	?
COc1cccc(CNC(=O)C(=O)NCC(c2cccs2)S(=O)(=O)c2cccs2)c1 (stereo not drawn)	-	-
COc1ccccc1NC(=O)CSc1nc2ccccc2cc1Cc1ccccc1	-	20µM
Cc1cc2c(cc1C)CSC(c1c(O)ccc3ccccc13)SC2	-	?
CC(C)(C)c1ccc(/C=C/C(=O)c2ccc(NC3=NCCCS3)cc2)cc1	-	32µM
COc1ccc(Cl)cc1NC(=O)CSc1ncnc2c1oc1ccccc12	-	16µM
O=C(NCCC1=CCCCC1)c1ccc2c(c1)N(Cc1ccc(F)cc1)C(=O)c1ccccc1S2(=O)=O	-	?
C[C@@H]1C(c2ccccc2)=NN(c2ccc(Br)cc2)[C@H]1C(=O)N1CCOC1=O	-	?
CCc1nnc(NC(=O)c2ccc(-c3cc(C(F)(F)F)ccc3Cl)o2)s1	-	-
Cn1c(N)c(N2CCCCC2)c(=O)n(CC(=O)Nc2ccc(Cl)c(Cl)c2)c1=O	-	-
COc1ccc(N2CCN(CCCNC(=O)C3COc4ccc(OC)cc4C3)CC2)cc1 (stereo not drawn)	-	-
COc1ccc(-n2ccnc2SCC(=O)Nc2cccc(OC)c2)cc1	-	-
CCc1nnc(NC(=O)c2ccc(COc3ccc(C)cc3)o2)s1	-	25µM
COc1ncnc2sc(-c3ccccc3)cc12	-	-
CC(=O)c1ccccc1[N+](=O)[O-]	-	-
O=S(=O)(NCCc1cn2ccccc2n1)c1ccc(F)c(C(F)(F)F)c1	25µM	-
CCOC(=O)c1c(NC(=O)C2CCN(S(=O)(=O)c3cccs3)CC2)sc(C)c1C	-	-
Cc1ccc2oc(-c3cccc(NC(=O)/C=C/c4cccc([N+](=O)[O-])c4)c3C)nc2c1	-	16µM
Cc1c(-c2ccc(Cl)cc2)c(=O)oc2c(CN3CCN(C)CC3)c(O)ccc12	-	-
Cc1ccc(C(=O)c2c(C)oc3c2C(=O)C(=O)c2ccccc2-3)cc1	-	?
